Assay results from the supplement of paper PMC6522484.
± gives the standard deviation of the averaged measurements.

Key:
[1] = test system: DLD1; assay: cell viability (CellTiter-Glo) relative to plate median (fraction of plate median); higher = more viable cells; details: 5 µM; treatment time 24 h; reporter: 7TFP
How it was run: (§1)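 On parallel plates, a Tecan F500 reader recorded either firefly luciferase or CellTiterGlo luminescence. The plates held colorectal cancer cells stably transduced with lentiviral TCF/Wnt firefly luciferase reporters (7TFP or TCF4/Wnt), seeded in 384-well format and treated 24 h later with library compounds at a final 5 µM for 24 h. Per-well signals were normalised to the plate median (webcellHTS2, additive, no log transformation), and two independent replicates were averaged.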

[2] = test system: HCT116; assay: as above; details: 5 µM; treatment time 24 h; reporter: TCF4/Wnt
How it was run: as §1

[3] = test system: SW480; assay: as above; details: 5 µM; treatment time 24 h; reporter: 7TFP
How it was run: as §1

[4] = test system: DLD1; assay: TCF/Wnt firefly luciferase reporter signal relative to plate median (fraction of plate median); higher = higher Wnt reporter signal; details: 5 µM; treatment time 24 h; reporter: 7TFP
How it was run: as §1

[5] = test system: SW480; assay: as above; details: 5 µM; treatment time 24 h; reporter: 7TFP
How it was run: as §1

| Structure (SMILES) | cell viability [1] | cell viability [2] | cell viability [3] | TCF/Wnt firefly luciferase reporter signal [4] | TCF/Wnt firefly luciferase reporter signal [5] |
| --- | --- | --- | --- | --- | --- |
| O=C(O)CCCc1ccc(N(CCCl)CCCl)cc1 | 1.02 ± 0.035 | 0.958 ± 0.011 | 1.02 ± 0.067 | 0.974 ± 0.037 | 0.966 ± 0.0028 |
| CNC(C)[C@H](O)c1ccccc1 (stereo not given in full) | 0.976 ± 0.063 | 0.917 ± 0.0099 | 1.02 ± 0.03 | 0.978 ± 0.2 | 1 ± 0.095 |
| C[C@]12CCC(=O)C=C1C=C[C@@H]1[C@@H]2CC[C@@]2(C)[C@H]1CC[C@@]2(O)CCC(=O)O | 1.02 ± 0.07 | 1.16 ± 0.014 | 1.04 ± 0.028 | 1.01 ± 0.05 | 1.06 |
| CN(C)C(=S)SSC(=S)N(C)C | 0.722 ± 0.25 | 0.363 ± 0.021 | 0.997 ± 0.033 | 0.686 ± 0.13 | 0.508 ± 0.12 |
| c1ccc(/N=N/c2ccccc2)cc1 | 1.03 ± 0.021 | 0.981 ± 0.027 | 1.04 ± 0.028 | 1.04 ± 0.088 | 0.986 ± 0.091 |
| CCn1cc(C(=O)O)c(=O)c2cc3c(cc21)OCO3 | 0.96 ± 0.016 | 0.949 ± 0.031 | 0.847 ± 0.27 | 0.893 ± 0.058 | 1 ± 0.11 |
| COc1cc([C@@H]2c3cc4c(cc3[C@H](O)[C@H]3COC(=O)[C@H]23)OCO4)cc(OC)c1OC | 0.903 ± 0.091 | 0.552 ± 0.075 | 0.95 ± 0.14 | 0.831 ± 0.34 | 0.783 ± 0.061 |
| CCNc1nc(Cl)nc(NC(C)C)n1 | 0.981 ± 0.017 | 1.07 ± 0.064 | 0.946 ± 0.023 | 0.965 ± 0.0071 | 0.976 ± 0.0071 |
| CC(=O)O[C@@H]1CC2C(C)(C)[C@H](O)C=C[C@]2(C)C2CC[C@]3(C)C(=CC(=O)O[C@H]3c3ccoc3)[C@@]21C (stereo partly drawn) [3-alpha-HYDROXYDEOXYGEDININ] | 1.08 ± 0.092 | 1.11 ± 0.014 | 1.08 ± 0.11 | 1.04 ± 0.097 | 0.943 ± 0.076 |
| CC1(C)C2C[C@@H](O)[C@]3(C)C(CC[C@@]4(C)[C@H](c5ccoc5)OC(=O)[C@H]5O[C@]543)[C@@]2(C)[C@@H](O)C[C@H]1O (stereo not given in full) | 1.02 ± 0.071 | 0.963 ± 0.081 | 0.989 ± 0.0057 | 1.07 ± 0.18 | 0.936 ± 0.055 |
| O=C(NC(=O)c1c(F)cccc1F)Nc1cc(Cl)c(OC(F)(F)C(F)C(F)(F)F)cc1Cl (stereo not given) | 0.985 ± 0.05 | 0.984 ± 0.066 | 0.987 ± 0.013 | 0.907 ± 0.028 | 1.03 |
| COP(=O)(OC)OC=C(Cl)Cl | 1.05 ± 0.014 | 0.94 ± 0.099 | 0.994 ± 0.037 | 1.04 ± 0.18 | 1.03 ± 0.028 |
| O=[N+]([O-])c1ccc(O)c([N+](=O)[O-])c1 | 0.981 ± 0.042 | 0.953 ± 0.034 | 0.905 ± 0.098 | 0.966 ± 0.13 | 1.03 ± 0.035 |
